# Test results taken from PubChem BioAssay AID463175 (Southern Research Specialized Biocontainment Screening …, 2010).
# The source made the active and inactive calls.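 Rule for the calls: active = inhibition above 40% at one or more tested concentrations in the dose response counterscreen; inactive = inhibition below 40% at every dose tested.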
# Test: nmpC-GFP expression in S. Typhimurium, late-stage follow-up, counter-screen for PhoP regulon inhibitor project, synthesized compounds, set 5 (AID 463175)
# Conditions: S. Typhimurium non-PhoP-regulated nmpC promoter-GFP fluorescence (growth counterscreen), 4 h; series mostly up to 150 µM
row,SMILES,outcome
1,COc1cccc(NC(=O)N2CCCN(Cc3ccccc3F)C2)c1,inactive
2,O=C1C2=C(Nc3ccccc3SC2c2cccc(Br)c2)c2ccccc21 (stereo unspecified),inactive
3,O=C1C2=C(Nc3ccccc3SC2c2cccnc2)c2ccccc21 (stereo unspecified),inactive
4,Clc1ccc(C2Sc3ccccc3N=C3c4ccccc4CC32)cc1 (stereo unspecified),inactive
5,Cc1ccc(C2Sc3ccccc3N=C3c4ccccc4CC32)cc1 (stereo unspecified),inactive
6,O=C1C2=C(Nc3ccccc3SC2c2ccc(Cl)cc2)c2ccccc21 (stereo unspecified),inactive
